Reference: PubChem BioAssay
Calls of active or inactive are those of the source.

Experiments:
[1] = tested on: Plasmodium falciparum Sir2 (PF13_0152, Sir2A); test: pfSir2 binders on small-molecule microarrays, primary screen, biochemical, small-molecule microarray, 635 nm fluorescence (AID 1098); conditions: small-molecule microarray binding, fluorescence 635 nm; higher = more signal;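 also: score merges spot fluorescence intensity with its signal-to-noise ratio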
[2] = small-molecule microarray binders of probe aDKK1, primary screen, biochemical, biotinylated probe, 635/667 nm fluorescence (AID 1099); conditions: higher = more signal;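 also: score merges 667nm spot fluorescence with signal to noise across triplicate slides; reference of the scale not given here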
[3] = small-molecule microarray binders of probe aCHRDL2, primary screen, biochemical, biotinylated probe, 635/667 nm fluorescence (AID 1100); conditions: higher = more signal
[4] = splicing luciferase reporter signal modulators, primary screen, spliceosome inhibition project, cell-based, HEK293, splice +/- reporter (AID 1101); conditions: luminescence, 24 h, higher = more signal, called active from +8 up or from −8 down;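 also: HEK293 cells carrying a splicing-competent luciferase reporter gene; test concentration not given here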
[5] = biological target: Fibroblast growth factor 10 (Homo sapiens) (UniProt O15520); test: FGF10 binders on small-molecule microarrays, primary screen, biochemical, small-molecule microarray, 635 nm fluorescence (AID 1102); conditions: FGF10 binding, fluorescence 635 nm, higher = more signal
[6] = tested on: glycogen synthase kinase-3 (GSK3A per assay name; protocol says GSK3B); test: GSK3 binders on small-molecule microarrays, primary screen, biochemical, small-molecule microarray, 635 nm fluorescence, GSK3A (AID 1103); conditions: small-molecule microarray binding, fluorescence 635 nm; higher = more signal; also: the record names both GSK3A and GSK3B
[7] = biological target: Epidermal growth factor receptor (Homo sapiens) (UniProt P00533); test: EGFR binders on small-molecule microarrays, primary screen, biochemical, small-molecule microarray, 635 nm fluorescence (AID 1104); conditions: EGFR binding, higher = more signal;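 also: score merges 667 nm emission intensity with spot signal to noise over triplicate slides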
[8] = biological target: Follistatin-related protein 3 (Homo sapiens) (UniProt O95633); test: FSTL3 binders on small-molecule microarrays, primary screen, biochemical, small-molecule microarray, 635 nm fluorescence (AID 1105); conditions: FSTL3 binding, higher = more signal;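 also: score merges emission near 667 nm and signal to noise per printed spot across three slides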
[9] = biological target: Dickkopf-related protein 1 (Homo sapiens) (UniProt O94907); test: DKK1 binders on small-molecule microarrays, primary screen, biochemical, small-molecule microarray, 635 nm fluorescence scan (AID 1106); conditions: DKK1 binding, higher = more signal;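 also: score merges emission near 667 nm with signal to noise over three replicate slides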
[10] = tested on: Inhibin beta A chain (activin A); test: INHBA (activin A) binders on microarrays, primary screen, biochemical, small-molecule microarray, 635 nm fluorescence scan (AID 1107); conditions: small-molecule microarray binding, higher = more signal;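 also: mouse activin A protein probed at 4.33 µg/mL on printed slides; score merges bound-protein fluorescence near 667 nm with spot signal-to-noise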

Sequence of Epidermal growth factor receptor (Homo sapiens) (P00533 whole entry, looked up): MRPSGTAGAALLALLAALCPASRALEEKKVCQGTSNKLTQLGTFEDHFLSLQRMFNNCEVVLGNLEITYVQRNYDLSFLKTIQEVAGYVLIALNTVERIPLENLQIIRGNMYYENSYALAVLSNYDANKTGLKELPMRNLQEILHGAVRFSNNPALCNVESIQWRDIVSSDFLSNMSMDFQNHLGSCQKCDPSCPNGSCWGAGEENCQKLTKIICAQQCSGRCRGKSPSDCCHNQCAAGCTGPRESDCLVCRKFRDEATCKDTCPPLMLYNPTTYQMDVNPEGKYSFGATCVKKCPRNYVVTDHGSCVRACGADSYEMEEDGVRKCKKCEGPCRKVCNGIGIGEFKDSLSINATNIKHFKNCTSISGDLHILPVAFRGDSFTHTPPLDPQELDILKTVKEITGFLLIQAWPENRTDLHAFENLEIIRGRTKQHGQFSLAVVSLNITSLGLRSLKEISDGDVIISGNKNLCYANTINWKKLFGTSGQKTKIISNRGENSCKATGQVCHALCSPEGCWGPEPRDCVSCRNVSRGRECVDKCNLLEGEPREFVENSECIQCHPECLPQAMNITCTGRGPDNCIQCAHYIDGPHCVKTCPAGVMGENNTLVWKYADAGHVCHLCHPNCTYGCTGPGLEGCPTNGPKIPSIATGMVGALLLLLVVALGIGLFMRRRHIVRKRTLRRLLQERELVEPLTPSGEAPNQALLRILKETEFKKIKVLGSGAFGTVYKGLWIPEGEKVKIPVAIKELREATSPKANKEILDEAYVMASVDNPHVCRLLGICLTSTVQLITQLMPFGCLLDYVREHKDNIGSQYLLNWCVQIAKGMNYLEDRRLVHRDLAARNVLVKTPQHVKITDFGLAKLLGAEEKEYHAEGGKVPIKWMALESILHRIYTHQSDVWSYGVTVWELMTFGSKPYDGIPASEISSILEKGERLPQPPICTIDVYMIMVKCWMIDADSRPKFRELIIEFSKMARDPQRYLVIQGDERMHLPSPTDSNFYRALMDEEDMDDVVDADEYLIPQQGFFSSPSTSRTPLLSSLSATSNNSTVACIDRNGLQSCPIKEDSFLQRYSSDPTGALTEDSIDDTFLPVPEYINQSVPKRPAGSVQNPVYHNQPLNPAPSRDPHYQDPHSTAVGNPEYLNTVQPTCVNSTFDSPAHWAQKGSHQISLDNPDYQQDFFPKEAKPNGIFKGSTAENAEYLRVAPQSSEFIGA
Sequence of Follistatin-related protein 3 (Homo sapiens) (O95633 whole entry, looked up): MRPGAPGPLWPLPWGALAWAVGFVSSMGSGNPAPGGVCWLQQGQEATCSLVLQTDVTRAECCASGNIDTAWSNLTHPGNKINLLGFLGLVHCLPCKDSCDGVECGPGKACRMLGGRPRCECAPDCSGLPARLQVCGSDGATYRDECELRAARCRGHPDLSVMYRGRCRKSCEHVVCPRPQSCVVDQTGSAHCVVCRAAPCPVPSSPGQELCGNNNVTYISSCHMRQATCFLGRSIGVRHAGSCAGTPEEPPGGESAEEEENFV
Sequence of Dickkopf-related protein 1 (Homo sapiens) (O94907 whole entry, looked up): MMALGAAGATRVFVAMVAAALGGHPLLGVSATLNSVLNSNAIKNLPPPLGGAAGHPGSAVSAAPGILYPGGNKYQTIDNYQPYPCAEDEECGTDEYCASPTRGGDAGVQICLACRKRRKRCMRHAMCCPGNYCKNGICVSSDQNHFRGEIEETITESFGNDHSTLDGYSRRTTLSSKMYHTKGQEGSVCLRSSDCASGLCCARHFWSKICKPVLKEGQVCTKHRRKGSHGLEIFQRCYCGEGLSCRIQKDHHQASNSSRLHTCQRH
Sequence of Fibroblast growth factor 10 (Homo sapiens) (O15520 whole entry, looked up): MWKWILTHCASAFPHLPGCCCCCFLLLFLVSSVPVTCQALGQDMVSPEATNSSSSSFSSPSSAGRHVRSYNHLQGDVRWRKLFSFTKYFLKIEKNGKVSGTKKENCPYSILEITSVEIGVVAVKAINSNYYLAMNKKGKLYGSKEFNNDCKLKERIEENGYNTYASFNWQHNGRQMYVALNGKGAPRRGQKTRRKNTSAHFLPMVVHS

[N-]=[N+]=NCc1ccccc1C[C@]1(C(=O)NCC(O)CO)N=C(c2ccc(OCCCO)cc2)O[C@H]1c1ccccc1CN=[N+]=[N-] (stereo not given in full)
composite z-score [1]: 0.425
composite z-score [2]: 0.384
composite z-score [3]: 0.953
z-score [4]: -0.47 (inactive)
composite z-score [5]: 1.08
composite z-score [6]: 1.15
composite z-score [7]: -0.154
composite z-score [8]: -0.392
composite z-score [9]: -0.749
composite z-score [10]: 0.387

C=CCC(OC(C)=O)[C@@H]1[C@@H](N(Cc2cc3ccccc3o2)C(=O)c2ccc(C)cc2)c2cc(OCCCO)ccc2N1C(=O)Cc1ccc2ccccc2c1 (stereo not given in full)
composite z-score [1]: -0.45
composite z-score [2]: 0.258
composite z-score [3]: 0.43
z-score [4]: -0.793 (inactive)
composite z-score [5]: -0.204
composite z-score [6]: -0.822
composite z-score [7]: -0.0197
composite z-score [8]: -0.32
composite z-score [9]: 0.182
composite z-score [10]: 1.2

CCCC=C(CCC)[C@@H](NP(=O)(c1ccccc1)c1ccccc1)c1ccc(C(F)(F)F)cc1
composite z-score [1]: -1.78
composite z-score [2]: 0.578
composite z-score [3]: 0.333
z-score [4]: -0.139 (inactive)
composite z-score [5]: 0.0142
composite z-score [6]: 0.734
composite z-score [7]: -0.0267
composite z-score [8]: -0.354
composite z-score [9]: -0.15
composite z-score [10]: 0.589

O=C1OC[C@@H](c2ccccc2)N2CC(/C=C/c3ccccc3)=CC12 (stereo not given in full)
composite z-score [1]: -0.0726
composite z-score [2]: -0.144
composite z-score [3]: 0.537
z-score [4]: -0.521 (inactive)
composite z-score [5]: -0.529
composite z-score [6]: -0.511
composite z-score [7]: -2.06
composite z-score [8]: -1.16
composite z-score [9]: -1.15
composite z-score [10]: 0.0575

COC(=O)[C@@]1(Cc2ccc(F)cc2)[C@H]2c3cc(C(=O)N4CCCC4)n(CCc4c[nH]c5ccc(OC)cc45)c3C[C@H]2CN1C(=O)c1ccccc1
composite z-score [1]: 1.03
composite z-score [2]: 1.6
composite z-score [3]: 1.01
z-score [4]: -3.28 (inactive)
composite z-score [5]: 1.53
composite z-score [6]: 1.18
composite z-score [7]: 0.763
composite z-score [8]: 0.735
composite z-score [9]: 0.0605
composite z-score [10]: 1.06

COCCCNC(=O)[C@@]1(Sc2ccc(C)cc2)CC(=O)N(C2Cc3ccccc3C2)[C@@H]1c1ccc(CO)cc1I
composite z-score [1]: 0.693
composite z-score [2]: 0.59
composite z-score [3]: 0.947
z-score [4]: -0.697 (inactive)
composite z-score [5]: -0.235
composite z-score [6]: -1.1
composite z-score [7]: -0.689
composite z-score [8]: -1.58
composite z-score [9]: -1.77
composite z-score [10]: 0.388

O=C1O[C@@H](c2ccccc2)[C@@H](c2ccccc2)N2[C@@H](c3ccccc3OCCO)[C@]3(C(=O)Nc4ccccc43)[C@@H](C(=O)NC[C@H](O)c3ccccc3)[C@H]12
composite z-score [1]: 1.11
composite z-score [2]: 0.597
composite z-score [3]: 0.76
z-score [4]: -1.66 (inactive)
composite z-score [5]: -0.369
composite z-score [6]: 0.342
composite z-score [7]: -0.528
composite z-score [8]: 0.0805
composite z-score [9]: -0.547
composite z-score [10]: -0.189

CC=CC(O)C1C=CC2C(=O)N(C)C(=O)C2N1N1CCCCC1 (stereo not given)
composite z-score [1]: 1.11
composite z-score [2]: 0.123
composite z-score [3]: 0.452
z-score [4]: 0.661 (inactive)
composite z-score [5]: 0.888
composite z-score [6]: 1.23
composite z-score [7]: 0.519
composite z-score [8]: 1.26
composite z-score [9]: 0.22
composite z-score [10]: 0.898

CCCN1C(=O)[C@]2(Cc3ccccc3)N=C(c3ccc(OCCCO)cc3)O[C@@H]2c2ccccc21
composite z-score [1]: 1.25
composite z-score [2]: 0.206
composite z-score [3]: 0.41
z-score [4]: -1.41 (inactive)
composite z-score [5]: 1.24
composite z-score [6]: 1.32
composite z-score [7]: 0.642
composite z-score [8]: 0.928
composite z-score [9]: 0.223
composite z-score [10]: 0.808

CC(CO)N1C(=O)[C@@H]2C3C(=O)OCCC/C=C\[C@H]3OC23C=CCN(Cn2nnc4ccccc42)C(=O)[C@@H]13 (stereo not given in full)
composite z-score [1]: 1.82
composite z-score [2]: -0.0595
composite z-score [3]: -0.102
z-score [4]: -0.411 (inactive)
composite z-score [5]: -0.134
composite z-score [6]: -0.527
composite z-score [7]: -0.718
composite z-score [8]: -0.474
composite z-score [9]: -0.361
composite z-score [10]: 0.339

CCCc1cccc(=O)o1
composite z-score [1]: 0.521
composite z-score [2]: -0.161
composite z-score [3]: -0.401
z-score [4]: -0.396 (inactive)
composite z-score [5]: 0.215
composite z-score [6]: 1.04
composite z-score [7]: -0.21
composite z-score [8]: 0.182
composite z-score [9]: 0.646
composite z-score [10]: 1.06

CC(C)N1CC=CC23O[C@@H]4C=CCCOC(=O)C4[C@H]2C(=O)N(CCO)[C@@H]3C1=O (stereo not given in full)
composite z-score [1]: 0.154
composite z-score [2]: -0.377
composite z-score [3]: -0.0034
z-score [4]: -1.22 (inactive)
composite z-score [5]: 0.107
composite z-score [6]: -0.504
composite z-score [7]: -0.458
composite z-score [8]: -0.762
composite z-score [9]: -0.155
composite z-score [10]: -0.101

CC1CC/C=C\[C@H]2OC34C=CCN(c5ccc6ccccc6c5)C(=O)[C@H]3N(C(CO)C(C)C)C(=O)[C@@H]4C2C(=O)O1 (stereo not given in full)
composite z-score [1]: 0.675
composite z-score [2]: -0.305
composite z-score [3]: 0.623
z-score [4]: 6.6e-05 (inactive)
composite z-score [5]: -0.209
composite z-score [6]: -0.176
composite z-score [7]: -0.56
composite z-score [8]: -0.163
composite z-score [9]: -0.495
composite z-score [10]: 1.2

COC(=O)[C@@]1(Cc2ccc(OC)cc2)[C@H]2c3cc(C(=O)N(C)C)n(Cc4ccccc4)c3C[C@H]2CN1C(=O)c1ccccc1
composite z-score [1]: 0.656
composite z-score [2]: 0.268
composite z-score [3]: -0.332
z-score [4]: -2.28 (inactive)
composite z-score [5]: 0.0697
composite z-score [6]: 0.0849
composite z-score [7]: -0.342
composite z-score [8]: -0.0447
composite z-score [9]: -0.128
composite z-score [10]: 0.825

COC(=O)[C@@]1(Cc2ccccc2)[C@H]2c3cc(C(=O)N4CCCC4)n(Cc4cc(F)cc5c4OCOC5)c3C[C@H]2CN1C(=O)c1ccccc1
composite z-score [1]: 1.54
composite z-score [2]: 0.513
composite z-score [3]: 1.1
z-score [4]: -0.955 (inactive)
composite z-score [5]: 1.22
composite z-score [6]: 0.0232
composite z-score [7]: -0.12
composite z-score [8]: 0.286
composite z-score [9]: -0.66
composite z-score [10]: 0.538
